B1: ENSMUSG00000004113.29|Cacna1b (ssRNA)
RNA: GGGAGUUCUACAGUCCGACGAUCGCUUCGAUAUCCGCAUGCUACACUCACCUUUGAAGAGGCAGUGGCCACCAACUCUGGCCGCUCCUCCAGGACUUCCUAUGUGUCCUCCCUCACUUCCCAAUCCCACCCUCUCCGCCGUGUACCCAAUGGCUAUCACUGCACUUUGGGACUCAGCACUGGCGUCCGGGCGCGGCACAGCUACCACCACCCCGAUCAGGACCACUGGUGCUAGCUGCACCACGACCACCCAUGUACCAGCUCCAUGGGUGAGGGUUCCAGUUGAUGAGUUUUAUCAUCCGCUCUCUUGCGGUCGCACUAGUGUGGAAUUCUCGGGUGUCAAGG
B2: ENSMUSG00000034801.222|Sos2 (ssRNA)
RNA: GGGAGUUCUACAGUCCGACGAUCGCUUCGAUAUCCGCAUGCUAUGUAAGUCUGGAACAAAAGUGUCUUAUGGCAUAAGAACCAACUGCCAUUGUCAAACCUAUUAACUGUCUUUAAUCUCGUGUUAACUGAAAUUUUUGAAAAGUUUUUCCAGAUUAGUAAUAUUUAAACAGAAAAUACUUUAAAAAGCUUUAUUAAAUUUUUUAAUCAGGAUAAAGCUUUGCCAUUUGGAUACUAUCAUUCAAAGUGAUCAAGGUAUGUAUGUUAUGCUGAUAGUGCAGUAGCAGCCAUUGUAAAGUAGCCACUCUUGCGGUCGCACUAGUGUGGAAUUCUCGGGUGUCAAGG
B3: ENSMUSG00000061578.107|Ksr2|134:138;220:225 (ssRNA)
RNA: GGGAGUUCUACAGUCCGACGAUCGCUUCGAUAUCCGCAUGCUAGGCCUCUCUGGGGACCAGUCCCUGGCCUUCACCCUUCUCCCAUUUUGUAAGAACACUGUUCUAACUCACCUCAUGCCCACGCUACCCUGGGCAACUGGAGAACACCAUAGCGUUUCAGCUGAUGUGACAUUUGCACACACCUUUACCAGUUCACCAUCAUUCAUGGCUUCCCCCAAAGUCCCGAGUCCUGAGAACCGGGGCUGUGGCAAGAGAGUUCUGCACACAUCUCUCUGUGGGGCUAGCAAUGCCGGGGUUAAGUUCUCUUGCGGUCGCACUAGUGUGGAAUUCUCGGGUGUCAAGG
B4: ENSMUSG00000031028.253|Tub (ssRNA)
RNA: GGGAGUUCUACAGUCCGACGAUCGCUUCGAUAUCCGCAUGCUAAGCUCUUGCCUGUGUGCCAUCUGUGAGAAGCUUCUUGGAGCUGAGACACCAGAGGGAAGCAAAGAGCAUUUAGACAUUGCUUUUUGCUUUGAAAUAGAUAUGUUUGGAAACGCUAAGUAGAAGUUUAAAAAGUAGAGUCAUGUAGAGUCAUGCUUUGAAUAUGUGGGUCAUGCUUUAGAUAUGAAGAGGCUAUGCAGGUAAGGAGGCUGGAUUGAUGUAAAUGGAAGUAGUACUUUAAGAAAGCUCUAGAUUUCCCAGGUCUCUUGCGGUCGCACUAGUGUGGAAUUCUCGGGUGUCAAGG
B5: ENSMUSG00000031028.56|Tub|187:199;217:221 (ssRNA)
RNA: GGGAGUUCUACAGUCCGACGAUCGCUUCGAUAUCCGCAUGCUACCAAGGUCAACACACAUGCCCAGUCCUGGGUCAGUCCCCUGCUGCAGUGGUGUUAUCACACCGGAAAGCCUCUUCACCUGGAGGUACAGAGGGAGAGGAAGCACAAGCCUGGCUGCUGUGGCUCAGCCAUCCACUCAGCCUACGAGUCAGAGACAGUGGGUGUCCCGGGAAGCAGGGGUACAGUGACACACACACAUACUACAGGGCACUCAAGCUCAUACUAGAAAAAGCUCUGGUGGUCAGCAGAAAGCACUCCCACUCUCUUGCGGUCGCACUAGUGUGGAAUUCUCGGGUGUCAAGG
B6: ENSMUSG00000043670.83|Diras1 (ssRNA)
RNA: GGGAGUUCUACAGUCCGACGAUCGCUUCGAUAUCCGCAUGCUAAUCCCAGUCAGGCCCAGAGAGGUUACCUUGCCUCUCCAUCUCUGUCCCUGUGUGCCCAGCCAUGCCCACUGUCCCUGUCCCUCACAUUCUAUCACUGUGACCUCUGGGGAGUGCCCAUUGACCUCAUCUUCCUUCACUAAUAUCUUAUUUCUUUCACCUGAUCCUGUCCUUUCCCCGUGACCUCUGACCUGUGGCCUUCCCUGGGUCCAGAACACCCCUGUCCUCUCCUGUCUGCACACCAGGGUGGAUGGGCCCGAGGGCUCUUGCGGUCGCACUAGUGUGGAAUUCUCGGGUGUCAAGG
B7: ENSMUSG00000028439.194|Fam219a (ssRNA)
RNA: GGGAGUUCUACAGUCCGACGAUCGCUUCGAUAUCCGCAUGCUAAGCCUAUCUGUCCAGGGAACCAGAUUGGUGUCCGAGAUGAGGAAAUGGCUGUGGCCUGGGAAAUCAGUGAGAGGCCGCUUGGGAAUGAGAAUGCAGUGGACUGAAAGCACAGCCUGGCCAUCUGGAACCUGGGUUCUGGUCCCAGCCUCGGCAUUCUCCCUGAGCUCCUAAGCAAUUCCCAGGCUUCUCUAGGGCUUCAGUUCUCACAACUGGAAAAUAAAGAGUAGCUGACAUCACCGACAGAGUCUUUUCAUACCAGACUCUUGCGGUCGCACUAGUGUGGAAUUCUCGGGUGUCAAGG
B8: ENSMUSG00000031028.89|Tub (ssRNA)
RNA: GGGAGUUCUACAGUCCGACGAUCGCUUCGAUAUCCGCAUGCUAGUACAGGGCACUCAAGCUGUAUGUAGAAAAAGCUCUGGUGGUCAGCAGAAAGCACUCCCACUUCAAAAGGGCCCAUUAGGCCCAAAGGGGGUUAGGAGUGGUAGGGAUAGGUGCGUGGCAGGUCCCUGCUAGGAUUGCAGGGGCCUGGCCAUGUGUAUUAGCUGGAGGCUUAGAAUGCUAGCUCAUUUGUUGCUACAGAUUUGCCCAGUGCUUGCACACGUAAGAACCCAGCUCUCAAGGCCAAAUAUCUGAGUGGAUGGCUCUUGCGGUCGCACUAGUGUGGAAUUCUCGGGUGUCAAGG
B9: ENSMUSG00000034801.36|Sos2 (ssRNA)
RNA: GGGAGUUCUACAGUCCGACGAUCGCUUCGAUAUCCGCAUGCUAGCAGAAUUCAAGCCCUCUCUUACCAAAGCUGCCACCAAAGACUUACAAACGGGAGCUUUCCCACCCGCCACUGUAUAGACUGCCUCUGCUGGAAAAUGCAGAAACUCCUCAAUGACCUUGGCCAUAUGUAGUCAUUGACACUGGAAUAGUAUUUGUAAAGGUUUUUAAUUUAUUCAAAAAGACAUAGUAUUUUAGUACUUUUUACAGAAAUGCUACUGAUUAAAUAAGCUCUUAAGAAUUAGUAAACUUGUUGGAUGGCACUCUUGCGGUCGCACUAGUGUGGAAUUCUCGGGUGUCAAGG

The results in this text go back to PMC12864922, “TDP-43 directly inhibits mRNA accumulation in neurites through modulation of mRNA stability”.

The full ranking holds about 9,900 sequences; the median of “r (bound/input frequency ratio)” is about 0.7, and the highest 2% start at about 6.5. This excerpt belongs to a sample that is enriched for the highest values.

Sequence of TDP-43 (Q13148 whole entry): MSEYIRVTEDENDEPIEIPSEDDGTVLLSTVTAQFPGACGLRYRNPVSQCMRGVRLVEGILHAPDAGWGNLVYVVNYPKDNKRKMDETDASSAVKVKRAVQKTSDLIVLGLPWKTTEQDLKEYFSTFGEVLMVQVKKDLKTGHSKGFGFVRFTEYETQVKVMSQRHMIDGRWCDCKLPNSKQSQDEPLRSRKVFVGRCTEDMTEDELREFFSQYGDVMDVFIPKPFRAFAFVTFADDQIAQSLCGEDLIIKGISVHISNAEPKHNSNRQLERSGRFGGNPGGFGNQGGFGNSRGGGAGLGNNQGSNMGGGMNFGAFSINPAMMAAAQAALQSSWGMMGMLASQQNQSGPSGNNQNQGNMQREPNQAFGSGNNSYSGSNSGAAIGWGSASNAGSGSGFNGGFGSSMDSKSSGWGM

The experiment addresses TDP-43 (Homo sapiens, UniProt Q13148 1-414). The experiment in a line: RNA Bind-n-Seq with designed 260-mer pool; 25 mM Tris-HCl, 150 mM KCl, 3 mM MgCl2, BSA (printed 500 mg/mL), 20 units/mL SUPERase IN; pH not stated; 500 nM RNA pool, 1 h, 4 C; TDP-43 5, 50, 500 nM; high values mean tight binding. As to conditions: protein: recombinant; tags: SBP (GST cleaved off with PreScission; pGEX-GST-SBP). The method in brief: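 The incubation lasted 1 h at 4 °C and used 500 nM of an in vitro-transcribed 260-nt 3′ UTR oligo pool with recombinant SBP-tagged TDP-43 at 5, 50 or 500 nM immobilized on streptavidin beads. It took place in 25 mM Tris-HCl, 150 mM KCl, 3 mM MgCl2, BSA and SUPERase IN. Bound RNA was washed, eluted with biotin, converted to cDNA, PCR-amplified and sequenced to give R, each oligo's normalized abundance in the bound sample divided by that in input. Two independent protein batches provided the duplicates.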
Turning to B1, the binding signal was 0.399 R (bound/input frequency ratio).

For B2, the binding signal is 0.0419 R (bound/input frequency ratio).

Take B3: the binding signal was 0.895 R (bound/input frequency ratio).

As to B4, the binding signal was 2.03 R (bound/input frequency ratio).

Consider B5, for which the binding signal was 1.06 R (bound/input frequency ratio).

For B6, the binding signal is 2.21 R (bound/input frequency ratio).

Consider B7, for which the binding signal was 0.186 R (bound/input frequency ratio).

With B8, the binding signal was 4.96 R (bound/input frequency ratio).

Consider B9, for which the binding signal is 0.12 R (bound/input frequency ratio).
